Measured values taken from PubChem BioAssay AID2783 (National Center for Advancing Translational Sciences (NCATS), 2010).
Results filed as inconclusive are left out. Active and inactive are the calls of the source. The call rests on the fitted dose curve; in most records, active means well fitted inhibition curve with a large enough effect in the polarisation, with a control signal flat (not every such curve was filed as active); inconclusive means small, poorly fitted or top-dose-only effect, or effect the other way, or a change in a side signal; inactive means no such curve, though single readings can be large or run the other way; the % refers to the polarisation.

target: Menin (Homo sapiens) (UniProt O00255); assay: Confirmation of Inhibitors Targeting the Menin-MLL Interaction in MLL Related Leukemias: Competition With Fluorescein Labeled MLL-derived Peptide; details: Fluorescence polarization, fluorescein-MLL peptide displacement from menin; series mostly up to 100 µM
Sequence (O00255 whole entry, looked up): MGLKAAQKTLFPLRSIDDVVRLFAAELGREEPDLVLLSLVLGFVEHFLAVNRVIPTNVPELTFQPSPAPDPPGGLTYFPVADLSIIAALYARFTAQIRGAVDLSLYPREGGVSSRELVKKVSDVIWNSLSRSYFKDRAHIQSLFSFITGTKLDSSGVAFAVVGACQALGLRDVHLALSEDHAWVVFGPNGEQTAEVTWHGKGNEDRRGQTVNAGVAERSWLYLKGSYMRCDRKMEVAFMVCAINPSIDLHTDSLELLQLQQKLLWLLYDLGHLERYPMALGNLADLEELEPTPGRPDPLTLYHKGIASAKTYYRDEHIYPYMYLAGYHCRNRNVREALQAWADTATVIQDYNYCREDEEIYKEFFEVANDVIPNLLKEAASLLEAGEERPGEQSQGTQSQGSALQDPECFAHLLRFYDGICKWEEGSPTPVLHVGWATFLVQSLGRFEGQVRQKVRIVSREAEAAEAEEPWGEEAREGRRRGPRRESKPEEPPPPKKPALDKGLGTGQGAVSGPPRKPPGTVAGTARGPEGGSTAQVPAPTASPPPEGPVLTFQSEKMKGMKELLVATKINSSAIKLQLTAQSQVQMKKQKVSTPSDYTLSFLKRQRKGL

outcome, inactive:
CCOC(=O)N1CCN(CC(=O)N2c3ccccc3Sc3ccccc32)CC1
NC(=O)C1CCN(C2=C(Cl)C(=O)c3ccccc3C2=O)CC1
Cc1ccc(S(=O)(=O)c2cc(OC(=O)c3ccco3)ccc2OC(=O)c2ccco2)cc1
NC(=O)c1ccc(NC(=O)c2cncn2-c2ccccc2)cc1
CN1[C@H](CC(=O)c2ccccc2)CCC[C@H]1C[C@@H](O)c1ccccc1
c1ccc2c(c1)NCC1CCCN21 (stereo not drawn)
COc1ccc(S(=O)(=O)Nc2cc(SCC(=O)O)c(O)c3ccccc23)cc1
CC(=O)Nc1ccc(-c2cc(-c3ccc(NC(C)=O)cc3)nc(-c3ccc(NC(C)=O)cc3)n2)cc1
Cc1[nH][nH]c(=O)c1C(c1c(C)[nH][nH]c1=O)c1cn(Cc2ccccc2Cl)c2ccccc12
COc1ccc(-c2csc(NC(=S)NC(=O)/C=C/c3ccc(C(C)C)cc3)n2)cc1OC
O=C(NC(=S)Nc1nc(-c2ccc(Br)cc2)cs1)c1cccnc1
Cc1ccc(C(C[N+](=O)[O-])c2c(C)[nH]n(-c3ccccc3)c2=O)cc1 (stereo not drawn)
CCc1nnc(NC(=O)C2(C)COC(c3ccc(OC)cc3)OC2)s1 (stereo not drawn)
CCCC(=O)Nc1cccc(NC(=O)c2ccc([N+](=O)[O-])cc2Cl)c1
O=C(C1CCCN(Cc2cccc(Cl)c2)C1)N1CCCCC1 (stereo not drawn)
COc1ccc(OC)c(C(c2c(C)[nH][nH]c2=O)c2c(C)[nH][nH]c2=O)c1
O=C(CSc1nnc(-c2c[nH]c3ccccc23)o1)N1c2ccccc2CCc2ccccc21
N#CC1=C(N)OC2=C(C(=O)CC(c3ccco3)C2)C1c1ccc(OCc2c(F)cccc2Cl)cc1 (stereo not drawn)
COc1cc(NC(=O)c2cccnc2)c(OC)cc1NC(=O)c1ccc(Br)cc1
COc1ccc(/C=C(\C#N)C(=O)NCc2ccccc2)cc1
COC(=O)c1cc(CNC(=O)CCCSc2ccccc2)ccc1OC
COC(=O)Cc1c(C)nc2nc(-c3ccc(OC)cc3)[nH]n2c1=O
O=C(Nc1cccn(Cc2c(Cl)cccc2Cl)c1=O)c1c(Cl)cccc1Cl
COc1ccc(N(C(=O)c2ccncc2)S(=O)(=O)c2ccc(Cl)cc2)cc1
CCCOc1ccc(C(=O)N2CCN(Cc3ccc4c(c3)OCO4)CC2)cc1
N#Cc1ccc(Cl)cc1NC(=O)CNCc1cccs1
CN(C)CCCNCC(=O)c1c(-c2ccccc2)n(C)c2ccccc12
Cc1ccc(NC(=O)C(OC(=O)c2ccc(C=O)cc2)c2ccccc2)cc1Cl (stereo not drawn)
Cn1ncc2c(N3CCCCC3)nc(NCCCO)nc21
O=C(N1CCOCC1)N1CCN(S(=O)(=O)c2ccc(Cl)cc2)CC1
O=[N+]([O-])CC(c1ccccc1)P(=O)(c1ccccc1)c1ccccc1 (stereo not drawn)
Cc1ccccc1-c1n[nH]c(=S)n1C
CCOc1ccc(CCNC(=O)C(C)N2C(=O)CC(C)(C)Sc3ccccc32)cc1 (stereo not drawn)
